# Rows were chosen to be rich in hits. Some 4% of all compounds tested hit in one or more screens of this group.
# Peg3 promoter: Peg3 promoter-driven luciferase inhibitors, primary screen, cell-based, HeLa, luciferase luminescence. HeLa PEG-Prom luciferase reporter, overnight. hit rate 1.7% among 360,000. AID 588405, 2011. inhibition, % at 20 µM;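 active = inhibition of at least 50% at 20 µM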
# CF NFkB inh: inhibitors of PAF-induced NF-kB signaling, primary screen, cell-based, GFP fluorescence, uHTS. KKLEB NF-kB-GFP reporter, GFP fluorescence overnight. inhibition, % at 5 µM. hit rate 0.86% among 360,000. AID 588850, 2011;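 active = at least 50% inhibition at 5 µM, scaled per plate between neutral and stimulator controls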;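 note: PAF is a Pseudomonas aeruginosa culture filtrate used as stimulus; plate controls were PAF-stimulated DMSO wells for no effect and unstimulated DMSO wells for full effect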
# TROY NFkB inh: inhibitors of TROY-driven NF-kB signaling, primary screen, Q293 LMP1-TROYcd cells, NF-kB luciferase, uHTS; Q293 LMP1-TROYcd NF-kB luciferase reporter, 4 h; inhibition, % at 10 µM; hit rate 0.98% among 360,000;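 active = compounds whose plate-normalised and pattern-corrected inhibition of the luciferase reporter signal at the single screening dose is 50% or more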
# KKLEB tox: cytotoxicity in KKLEB CF airway cells, primary screen, cytotoxicity control for CF NF-kB inhibitor project, cell-based, uHTS, fluorescence assay plates; KKLEB CF airway cells viability, ATPlite luminescence, overnight; active compounds read low; cells stimulated with P. aeruginosa culture filtrate; activity change (cytotoxicity), % at 5 µM; hit rate 0.36% among 360,000; AID 602141, 2011;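 active = corrected activity change at or below -50% at 5 µM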
# HIF-2a block: HIF-2a reporter inhibitors, primary screen, luminescence, 786-0 RCC cells; 786-0 RCC cells HIF-2a reporter, luciferase luminescence, overnight; inhibition, % at 18.8 µM; hit rate 0.72% among 360,000; AID 624352, 2012;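 active = inhibition of the luminescence signal of 40% or more relative to plate controls, in a single-dose primary screen at 18.75 µM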
# TWEAK-Fn14 inh: inhibitors of TWEAK-Fn14 signaling, primary screen, luciferase reporter cells, uHTS; TWEAK-stimulated Fn14 reporter cells, luciferase luminescence, 8 h; inhibition, % at 10 µM; hit rate 2% among 360,000; AID 1159606, 2016; in the data active = inhibition above about 50%
# * marks the source's active call; other numbers are inactive results.
SMILES,Peg3 promoter,CF NFkB inh,TROY NFkB inh,KKLEB tox,HIF-2a block,TWEAK-Fn14 inh
CN(CC1CCOCC1)C(=O)CC1C(=O)NCCN1Cc1cccc(Oc2ccccc2)c1 (stereo not given),12,17,-7,-11,10,7
CCOc1ccc(CCn2c(-c3ccco3)nc3ccccc3c2=O)cc1OCC,54*,9,4,-13,-59,33
CC1C(=O)N(Cc2cn(CC3CCCCC3)nn2)CCS(=O)(=O)N1Cc1ccc(-c2ccccc2)cc1 (stereo not given),28,17,24,5,-13,22
CCOC(=O)CCCC(=O)Nc1ncnc2c1C(c1ccccc1)c1c(ccc3ccccc13)O2 (stereo not given),36,-11,13,4,25,-5
O=C(Nc1ccc2c(c1)OCCO2)c1ccc(NC(=O)C2CCCO2)cc1 (stereo not given),-66,14,-22,-6,58*,19
COCCCn1c(C(=O)Nc2ccc3c(c2)OCO3)cc2c(=O)n3cccc(C)c3nc21,60*,28,-14,-17,-14,-64
COc1ccc2nc(SCC(=O)Nc3ccc4sc(C)nc4c3)c(C#N)cc2c1,-38,17,-18,-62*,-59,-11
Cc1ccc(/C=N/Nc2nc3ccccc3[nH]2)s1,-241,-42,-57,4,-190,50*
O=C(NCCc1ccccc1)c1ccccc1Cl,-24,4,31,-3,20,78*
COc1cc(C2C(C#N)=C(N)Oc3c2c(-c2ccccc2)nn3-c2ccccc2)cc(OC)c1OC (stereo not given),16,23,49,-1,-7,11
CCOC(=O)N1CCN(C(=O)/C(=C/c2cccc3ccccc23)NC(=O)c2ccc(OC)cc2)CC1,-35,-14,56*,14,-114,19
COc1ccc(-c2cc(=O)c3cc(O)ccc3o2)cc1,-365,-51,-86,1,-213,-31
OC1(c2cccc(C(F)(F)F)c2)CCN(c2ncnc3c2[nH]c2ccc(F)cc23)CC1,105*,-9,77*,-15,1,98*
O=C(Nc1ccn(Cc2ccc(Cl)cc2)n1)c1ccccc1,-223,-9,-68,-5,-303,-7
COc1ccc(-c2nnc3n2N=C(C)CS3)cc1,-8,11,16,-6,-2,-1
Cc1ccc(-c2nnc(SCC(=O)Nc3ccc4c(c3)oc3ccccc34)n2C)c(Cl)c1,-30,-3,22,-16,-42,67*
CCN1CCN(c2cc(C)c3cc(NC(=S)NCCN(C)C)ccc3n2)CC1,-6,8,12,-8,-3,-27
C=CCNc1nnc(SC2CC(=O)N(c3ccc(OCCC)cc3)C2=O)s1 (stereo not given),104*,0,-1,2,-42,14
COc1ccc(-c2nn(-c3ccccc3)cc2/C=C/C(=O)N2CCN(c3ccccn3)CC2)cc1,52*,38,10,-15,-9,44
Cc1ccc2c(c1)c1c3n2CCN(C(=O)CCl)C3CCC1 (stereo not given),56*,20,18,-26,-25,6
COc1ccc(OCC(=O)Nc2nccs2)cc1,-3,6,46,-7,-14,81*
NC(Cc1ccccc1)c1csc(NC(=O)Nc2ccccc2Oc2ccccc2)n1 (stereo not given),104*,7,12,-13,20,24
Cc1ccc(S(=O)(=O)c2cc3cc(Br)ccc3oc2=O)cc1,-51,28,-16,-6,15,80*
COc1ccc(CC(=O)O)cc1O,-5,5,-8,-4,12,19
CC(=O)Nc1nc(C)c(S(N)(=O)=O)s1,4,2,8,9,14,2
Cc1oc(-c2ccccc2)nc1CSc1nc2c(c(=O)[nH]1)CCC2,16,30,44,-15,5,1
CC(=O)CC1=NC(C)(C)Cc2ccccc21,-4,10,53*,-13,25,20

# Bioassay records from PubChem BioAssay.
